PMP22 txn – PMP22 gene transcription modulation; S16 Pmp22-F2sN Schwann cells, FLuc/NLuc coincidence luminescence, 24 h; Potency, µM (series often up to 57.5 µM), most hits filed as inhibitors; AID 1508649; 2% of 43,000 active; active = clear falling dose curves in both reporters; inconclusive = both reporters move, but less clearly or upward; inactive = either reporter flat; the % is the NLuc reporter signal
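S16(c9) Schwann cells with FLuc/NLuc coincidence reporter in the Pmp22 3' UTR; compounds pin-transferred, 24 h at 37C. Dual-luciferase read: FLuc first, then NLuc after Stop&Glo, each 10 min at room temperature.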
p53null 39C kill – selectivity test: cytotoxicity in p53 null cells, nonpermissive temperature; H1299 p53-null (neo) cells, 39C, ATPlite viability, 24 h; Potency, µM (doses to about 46.1 µM), hits mostly cytotoxic; 0.97% of 55,000 active; also: nearly all actives have a fitted effect of over 50% in size
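Temperature-shift cytotoxicity format: compound titrations on p53-null or A138V-expressing H1299 cells held 24 hr at 39C, cell ATP then measured, AC50 from Hill model.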
S16 F2sN tox – S16 Schwann cell cytotoxicity | S16 Pmp22-F2sN Schwann cells viability, CellTiter-Glo, 24 h | Potency, µM (doses to about 57.5 µM), actives largely listed as cytotoxic | 0.48% of 43,000 active | AID 1508642; also: nearly all actives have a fitted effect of over 65% in size
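Viability was measured by CellTiter-Glo luminescence (15 min, room temperature). This followed 24 h at 37 °C of compound exposure (23 nL pin transfer) in S16 Pmp22-F2sN Schwann cells, 500-1,000 per well.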
mTORC1 inh – reduces mTORC1 signaling in Tsc2 and p53 null MEF cells. 0.78% of 44,000 active. Potency, µM (highest dose often 38.3 µM), most hits filed as inhibitors. Tsc2-/- p53-/- MEF, phospho-rpS6 immunofluorescence/PI, 24 h; also: nearly all actives have a fitted effect of over 50% in size
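Tsc2-/-, p53-/- mouse embryonic fibroblasts (empty-vector line) exposed to compound 24 hrs at 37 C, fixed, immunostained for phospho-rpS6 and counterstained with propidium iodide. Acumen laser scanning gives % positive cells from Alexa 488/PI ratio, thresholded using 7.5 nM rapamycin; PI count gives viability.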
p53null 32C kill – p53 null cell cytotoxicity, permissive temperature; Potency, µM (series often up to 46.1 µM), actives largely listed as cytotoxic; AID 903; H1299-neo p53 null cells, ATP luminescence, 24 h, 32C; 0.62% of 55,000 active; also: nearly all actives have a fitted effect of over 55% in size
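Cytotoxicity: H1299-neo (no p53), 32C, 24 h treatment. Concentrations up to 46 uM. Readout cellular ATP, luminescence. Normalization to DMSO basal and tamoxifen 100 uM maximal kill.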
OvCa metastasis – blocks SKOV3ip1 adhesion and invasion in omental model | SKOV3ip1-GFP adhesion/invasion on 3D omental model, fluorescence | Potency, µM (doses to about 45.8 µM), hits mostly inhibitors | 0.1% of 46,000 active; also: nearly all actives have a fitted effect of over 65% in size
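Adhesion/invasion was scored as fixed GFP-labeled SKOV3ip1 cell counts (488/509 nm), normalized to DMSO and tomatine controls. Cancer cells in serum-free medium, with four compound doses (0.36-46 umol/L), sat 2 hr at RT then 16 hr at 37 C on a 48 hr fibroblast/mesothelial/ECM culture.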
Large screens that a line does not name were inactive. Most compounds without a hit are left out; they make up all but 3.1% or so of the library. Unless noted, calls follow the shape of the dose curve; as a rule, active = well fitted curve in the direction sought with a large enough effect; inconclusive = small, poorly fitted or top-dose-only effect, or another doubt; inactive = no such curve, though single readings can be large; an effect the other way counts as inactive or inconclusive.

CCNC(=O)c1c(NC(=O)c2nc(S(=O)(=O)CC)ncc2Cl)sc2c1CCCC2	PMP22 txn 4.5µM, p53null 39C kill 25µM, S16 F2sN tox 4.5µM, mTORC1 inh inconclusive, OvCa metastasis inconclusive
Cc1ccc2nc(-c3ccccc3F)c(Nc3ccc(Cl)cc3)n2c1	p53null 39C kill 20µM
COCCCNC(=O)c1c(NC(=O)c2nc(S(C)(=O)=O)ncc2Cl)sc2c1CCCC2	PMP22 txn 2µM, S16 F2sN tox 3.5µM
CCc1ccc(S(=O)(=O)c2nnn3c2nc(Nc2ccc(NC(C)=O)cc2)c2sccc23)cc1	PMP22 txn 11µM, p53null 39C kill inconclusive, p53null 32C kill inconclusive
COc1ccc(CNc2ncnc3c2cnn3-c2ccc(C)c(C)c2)cc1	PMP22 txn inconclusive
Cc1ccc(NS(=O)(=O)c2ccc3[nH]c4c(c3c2)CCCCCC4)cc1Cl	PMP22 txn inconclusive, OvCa metastasis inconclusive
COc1ccc(Cl)cc1S(=O)(=O)NCc1ccc2c(c1)CCN2C(=O)c1cccc(C)c1	PMP22 txn 11µM, p53null 39C kill inconclusive, S16 F2sN tox 14µM, mTORC1 inh inconclusive
COc1ccc(OC)c(C(=O)CC2(O)C(=O)N(Cc3ccccc3C)c3ccccc32)c1 (stereo unspecified)	p53null 39C kill inconclusive, S16 F2sN tox inconclusive, mTORC1 inh inconclusive
Cc1ccccc1CN1C(=O)C(O)(CC(=O)c2cccc(Br)c2)c2ccccc21 (stereo unspecified)	PMP22 txn inconclusive, p53null 39C kill 32µM, p53null 32C kill inconclusive
C[C@H](NC(=O)C(C#N)=Cc1cccc(Br)n1)c1ccccc1	none (no result: PMP22 txn, p53null 39C kill, S16 F2sN tox, mTORC1 inh, p53null 32C kill)
CCCCCc1nn2cc(-c3ccccc3)nc2s1	p53null 39C kill 16µM, p53null 32C kill 10µM
Cc1ccc(/C=C/C(=O)Nc2ccccc2C(N)=O)o1	p53null 39C kill 10µM, S16 F2sN tox inconclusive, p53null 32C kill 13µM
Cc1ccc(NC(=O)c2cc3c(s2)CCCC3)cc1S(=O)(=O)Nc1ccccc1Cl	none (no result: PMP22 txn, S16 F2sN tox, mTORC1 inh, OvCa metastasis)
CC(=CC(=O)Nc1ccccc1C(=O)O)c1ccc2ccccc2c1	none (no result: PMP22 txn, p53null 39C kill, S16 F2sN tox, mTORC1 inh, p53null 32C kill)
O=C(Nc1cccc(S(=O)(=O)Nc2ccc(Cl)cc2)c1)c1cc2c(s1)CCCC2	p53null 39C kill 2.8µM (no result: PMP22 txn, S16 F2sN tox, mTORC1 inh, OvCa metastasis)
CCOC(=O)CSc1nc2ccc(NC(=O)c3ccc(C)cc3)cc2s1	p53null 39C kill inconclusive, p53null 32C kill 10µM
Cc1nc(-c2ccc(S(=O)(=O)Nc3ccc(C)c(N(C)C)c3)cc2)co1	PMP22 txn inconclusive
Cc1cn2c(=O)cc(COC(=O)c3cccc(NC(=O)c4ccc(C(C)(C)C)cc4)c3)nc2s1	p53null 39C kill 0.79µM, p53null 32C kill 2.5µM
Cc1cc(OCC(=O)NCC2(N3CCN(C)CC3)CCCCC2)cc(C)c1Cl	PMP22 txn inconclusive, S16 F2sN tox inconclusive, mTORC1 inh 5.8µM, OvCa metastasis inconclusive
CCc1ccc(NC(=O)C2CCN(c3nn4cc(-c5ccc(OC)cc5)nc4s3)CC2)cc1	none
COc1cccc(C(=O)NC(c2ccc(Cl)cc2)c2cc(Cl)c3cccnc3c2O)c1 (stereo unspecified)	PMP22 txn 4.6µM, S16 F2sN tox 5µM, p53null 32C kill inconclusive, OvCa metastasis inconclusive
Cc1nnc(NC(=O)CSc2nc3c([nH]c4ccccc43)c(=O)n2-c2ccccc2)s1	PMP22 txn inconclusive
c1ccc(-c2nc(-c3ccccn3)no2)cc1	p53null 39C kill 7.9µM, p53null 32C kill 5.6µM (no result: PMP22 txn, S16 F2sN tox, mTORC1 inh, OvCa metastasis)
Cc1ccc(C(=O)N(CCCN)[C@@H](c2nc3cc(Cl)ccc3c(=O)n2Cc2ccccc2)C(C)C)cc1	none (no result: PMP22 txn, p53null 39C kill, S16 F2sN tox, mTORC1 inh, p53null 32C kill)
Cc1ccc(CNC(=O)CSc2nc3ccsc3c(=O)n2-c2ccc(Br)cc2)cc1	PMP22 txn inconclusive
NC(=NCCCCCCN=C(N)N=C(N)Nc1ccc(Cl)cc1)N=C(N)Nc1ccc(Cl)cc1	none (no result: PMP22 txn, p53null 39C kill, S16 F2sN tox, mTORC1 inh, p53null 32C kill)
COc1cc(NC(=O)CSc2ccc(-c3ccccn3)nn2)cc(OC)c1	PMP22 txn inconclusive, p53null 39C kill inconclusive, mTORC1 inh 13µM
CCCSc1ncc(Cl)c(C(=O)Nc2nc3ccc(OCC)cc3s2)n1	none

Screening data: PubChem BioAssay, National Center for Advancing Translational Sciences (NCATS)
